The target of test [1] is Cytochrome P450 3A4 (Homo sapiens) (UniProt P08684). Description: qHTS Assay for Inhibitors and Substrates of Cytochrome P450 3A4 (AID 884). Also: series mostly up to about 57 µM; % is scaled to controls: 0 for no effect and ±100 for the full control effect; nearly all actives have a fitted effect of over 50% in size. Summed up: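 Luminescent readout of luciferin produced by CYP3A4 (20 nM) dealkylation of Luciferin-PPXE, 25 uM (its KM). NADPH-driven reaction ran 60 min at RT after 10 min compound preincubation; data scaled to 57 uM ketoconazole as 100% inhibition.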
Chain of Cytochrome P450 3A4 (Homo sapiens) (P08684 whole entry, looked up): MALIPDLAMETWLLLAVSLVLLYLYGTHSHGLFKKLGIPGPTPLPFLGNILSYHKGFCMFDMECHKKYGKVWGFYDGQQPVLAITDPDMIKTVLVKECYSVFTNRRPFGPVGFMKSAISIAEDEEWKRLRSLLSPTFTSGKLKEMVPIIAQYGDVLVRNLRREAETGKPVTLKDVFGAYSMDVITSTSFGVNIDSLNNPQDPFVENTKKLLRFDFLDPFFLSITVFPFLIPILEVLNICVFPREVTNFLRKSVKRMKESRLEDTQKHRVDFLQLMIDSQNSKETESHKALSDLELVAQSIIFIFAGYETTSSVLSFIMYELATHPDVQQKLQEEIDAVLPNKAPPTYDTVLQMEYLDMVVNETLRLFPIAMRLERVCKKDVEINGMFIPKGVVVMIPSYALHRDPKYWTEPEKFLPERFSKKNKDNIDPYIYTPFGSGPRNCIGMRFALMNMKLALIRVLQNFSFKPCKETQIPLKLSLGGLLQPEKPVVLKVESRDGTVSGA
On the technique in general: In qHTS, concentration-response curves come from the screen itself.

A short description of test [2]: Cell Viability - LYMP2-001 (AID 921).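 Also: series mostly up to about 92 µM; 0% = DMSO only and full inhibition = tetraoctylammonium bromide control wells; nearly all actives have a fitted effect of over 70% in size.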 Summed up: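 Steps: seed 2500 lymphoblastoid cells/well; 5 hr, 37 C; add compound; 24 hr, 37 C; CellTiter-Glo reagent, 30 min room temperature; read luminescence. Concentration-response modeled by Hill equation for AC50.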
A short description of test [3]: MultiTox-Fluor Cytotoxicity Assay - LYMP1-001 - Live Cells (AID 947).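 Also: 0% = DMSO only and full inhibition = tetraoctylammonium bromide control.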
Test [4] in a line: Cell Viability - LYMP2-010 (AID 981).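 Also: cells exposed to compound for 24 hours at 37 °C; nearly all actives have a fitted effect of over 55% in size.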 Also: potency is read from the fitted curve at half-maximal effect. The procedure, abridged:
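qHTS cytotoxicity, 1536-well: 2500 cells/well, 5 hr settle, 24 hr compound at 37 C, CellTiter-Glo 30 min RT, luminescence read. Decrease in ATP = toxicity; AC50 via standard Hill equation. Positive control tetraoctylammonium bromide.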

Test [5] is described as follows: Cell Viability - LYMP2-012 (AID 982).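 Also: cellular ATP by luciferase luminescence where a drop means cytotoxicity; cells exposed to compound for one day before reading; 0% = DMSO only and full loss = 92 µM tetraoctylammonium bromide; nearly all actives have a fitted effect of over 55% in size.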
The nature of test [6]: Cell Viability - LYMP2-016 (AID 984).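 Also: cells exposed to compound for 24 hours at 37 °C; % is scaled to controls: 0 for no effect and ±100 for the full control effect; nearly all actives have a fitted effect of over 55% in size.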 The procedure, abridged: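 Cells were seeded at 2500 per well and rested 5 hr before a 24 hr compound exposure at 37 C. Viability was then gauged as cellular ATP by luciferase luminescence, with AC50 values fitted to the Hill equation.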
The nature of test [7]: Cell Viability - LYMP2-024 (AID 988).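 Also: plate controls were DMSO only for no effect and 92 µM tetraoctylammonium bromide for full effect; nearly all actives have a fitted effect of over 60% in size.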 The procedure, abridged:
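ATP-based luminescence (CellTiter-Glo, 30 min RT) after 24 h compound exposure at 37 C of 2500 lymphoblastoid cells/well; decrease in ATP taken as cytotoxicity. qHTS concentration-response fitted to standard Hill equation for AC50.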

The target of test [8] is Estrogen receptor (Homo sapiens) (UniProt P03372). In words: qHTS assay for small molecule antagonists of estrogen receptor alpha signaling (AID 588513; active = well fitted curve in the direction sought with a large enough effect in the signal ratio, with a control signal flat, not every such curve was filed as active; the % refers to the signal ratio; also: % is scaled to controls: 0 for no effect and ±100 for the full control effect). Summed up:
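Fluorescence from CCF4 substrate after 2 h at room temperature gave reporter activity; cells had been exposed to compound and 0.5nM 17-beta-estradiol for 18 h at 37 C. Hill-equation fitting yielded IC50 and maximal response.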

For test [9] the target is unchanged. In words: qHTS assay for small molecule agonists of estrogen receptor alpha signaling (AID 588514; calls by dose curve;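 also: 0% = vehicle only and 100% = reference agonist; nearly all actives have a fitted effect of over 70% in size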). Summed up:
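Read-out: CCF4 fluorescence from a beta-lactamase reporter in ER-alpha-UAS-bla HEK 293 cells after 18 hrs of compound exposure at 37 C. Normalized to 20 nM 17-beta-estradiol (100%) and DMSO (0%).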

In test [10] the target is Glucocorticoid receptor (Homo sapiens) (UniProt P04150). Description: qHTS assay for small molecule agonists of glucocorticoid receptor signaling (AID 588532; active = well fitted curve in the direction sought with a large enough effect in the signal ratio, with a control signal flat; the % refers to the signal ratio;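 also: 100% = dexamethasone at 0.1 µM and 0% = DMSO only wells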). The settings on record: HeLa MMTV-bla, beta-lactamase ratio, agonist, 18 h; active compounds read high; percent of dexamethasone control, DMSO zero. The procedure, abridged: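 MMTV-bla HeLa beta-lactamase reporter cells in 1% charcoal/dextran FBS medium, compounds up to 92 uM for 18 h at 37 C, CCF4 readout; normalized to 0.1 uM dexamethasone (100%), EC50 and efficacy from Hill fits.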
Chain of Glucocorticoid receptor (Homo sapiens) (P04150 whole entry, looked up): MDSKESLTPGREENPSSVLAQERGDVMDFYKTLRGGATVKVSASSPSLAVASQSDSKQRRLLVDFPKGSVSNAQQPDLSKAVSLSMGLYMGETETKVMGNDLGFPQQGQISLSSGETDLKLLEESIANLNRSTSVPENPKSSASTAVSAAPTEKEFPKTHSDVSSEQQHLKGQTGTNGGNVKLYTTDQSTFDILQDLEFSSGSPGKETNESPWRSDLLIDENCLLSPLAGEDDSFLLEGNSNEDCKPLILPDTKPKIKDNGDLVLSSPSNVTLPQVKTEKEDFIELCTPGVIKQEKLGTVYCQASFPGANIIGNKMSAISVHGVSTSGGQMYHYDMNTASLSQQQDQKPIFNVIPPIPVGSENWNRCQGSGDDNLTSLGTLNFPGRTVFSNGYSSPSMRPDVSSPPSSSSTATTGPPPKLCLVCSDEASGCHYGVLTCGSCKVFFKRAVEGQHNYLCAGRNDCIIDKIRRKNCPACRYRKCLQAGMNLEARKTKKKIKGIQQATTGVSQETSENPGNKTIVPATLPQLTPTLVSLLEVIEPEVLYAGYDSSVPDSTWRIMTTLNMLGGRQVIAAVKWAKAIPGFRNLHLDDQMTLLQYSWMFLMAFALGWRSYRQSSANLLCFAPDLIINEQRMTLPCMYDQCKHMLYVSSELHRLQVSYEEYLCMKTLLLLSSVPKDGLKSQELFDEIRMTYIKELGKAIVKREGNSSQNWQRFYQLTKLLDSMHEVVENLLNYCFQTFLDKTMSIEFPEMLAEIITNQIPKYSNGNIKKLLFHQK

The target is the same in test [11]. In words: qHTS assay for small molecule antagonists of glucocorticoid receptor signaling (AID 588533; active = well fitted inhibition curve with a large enough effect in the signal ratio, with a control signal flat, not every such curve was filed as active; the % refers to the signal ratio;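 also: cells stimulated with 2 nM dexamethasone as agonist; % is scaled to controls: 0 for no effect and ±100 for the full control effect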). Summed up: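 Antagonist-mode qHTS: compound titrations added to GRE-bla HeLa cells, then dexamethasone 2 nM final; 18 h, 37 C. CCF4 FRET fluorescence normalized to dexamethasone and DMSO; IC50 from Hill fit.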
Test [12] concerns the target Peroxisome proliferator-activated receptor gamma (Homo sapiens) (UniProt P37231). Description: qHTS assay for small molecule agonists of peroxisome proliferator-activated receptor gamma signaling (AID 588536; active = well fitted curve in the direction sought with a large enough effect in the signal ratio, with a control signal flat, not every such curve was filed as active; the % refers to the signal ratio). The procedure, abridged: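 Using GeneBLAzer HEK293 cells, response was quantified by CCF4 fluorescence and normalized between basal DMSO (0%) and rosiglitazone 2 uM (100%); curves yielded half-maximal stimulation concentration and efficacy.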

Test [13] addresses Retinoic acid receptor RXR-alpha (Homo sapiens) (UniProt P19793). In words: qHTS assay for small molecule agonists of retinoid X receptor alpha signaling (AID 588544; calls by dose curve).
For test [14], the target named is Thyroid hormone receptor beta (Homo sapiens) (UniProt P10828). Description: qHTS assay for small molecule antagonists of thyroid hormone receptor beta signaling (AID 588547; active = well fitted inhibition curve with a large enough effect in the signal ratio, with a control signal flat, not every such curve was filed as active; the % refers to the signal ratio;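 also: cells stimulated with 0.4 nM T3 agonist during compound exposure; series mostly up to about 77 µM; % is scaled to controls: 0 for no effect and ±100 for the full control effect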). Conditions: TR-UAS-bla HEK293, beta-lactamase ratio, antagonist mode, 18 h. The procedure, abridged:
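TR-UAS-bla GripTite HEK293 cells in 2% charcoal/dextran FBS medium; compounds 0.59 nM to 92 uM with T3 at 0.4nM final, 18 h at 37 C. Beta-lactamase read by CCF4 fluorescence (460/530 nm); Hill fits gave IC50 and efficacy.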

Test [15] deals with Tumor necrosis factor (Homo sapiens) (UniProt P01375). In words: qHTS assay to identify small molecules that stimulate Tumor Necrosis Factor-alpha (TNF-alpha) secretion (AID 651757; active = well fitted curve in the direction sought with a large enough effect in the signal ratio; the % refers to the signal ratio; also: 0% is about no effect). The procedure, abridged: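 THP-1 cells, 3000/well; compound 17 hrs, 37 C; add cryptate/XL665 anti-TNF-alpha antibody pair; 3 hr RT; TR-FRET (HTRF) read of secreted TNF-alpha. Quantitative HTS format.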
Chain of Tumor necrosis factor (Homo sapiens) (P01375 whole entry, looked up): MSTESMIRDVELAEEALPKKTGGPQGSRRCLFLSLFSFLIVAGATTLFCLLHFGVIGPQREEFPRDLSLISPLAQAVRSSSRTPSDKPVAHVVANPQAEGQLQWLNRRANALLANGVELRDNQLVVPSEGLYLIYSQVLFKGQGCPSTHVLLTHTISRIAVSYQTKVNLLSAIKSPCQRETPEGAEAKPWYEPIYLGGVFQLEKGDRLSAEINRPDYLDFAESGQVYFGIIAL

Test [16] in a line: qHTS assay for environmental chemicals that activate the Aryl hydrocarbon Receptor (AhR) signaling pathway (AID 651777). Also: % of control where 0% means no effect; nearly all actives have a fitted effect of over 15% in size. Conditions: 1A2-DRE human hepatoma cells, luciferase, 24 h; activation: active compounds read high. Summed up:
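Following a 24 hr incubation with test chemicals at 37 C and 5% CO2, 1A2-DRE human hepatoma cells received One-Glo reagent; after 30 min at room temperature, luciferase output reflected CYP1A2 induction via AhR.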

The target of test [17] is Nuclear receptor ROR-gamma (Homo sapiens) (UniProt P51449). Description: qHTS assay for small molecule antagonists of the retinoid-related orphan receptor gamma (ROR-gamma) signaling pathway (AID 651802).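 Also: CHO cells with doxycycline-induced ROR-gamma expression; luciferase reporter luminescence driven by ROR response element; series mostly up to about 92 µM; % is scaled to controls: 0 for no effect and ±100 for the full control effect; nearly all actives have a fitted effect of over 60% in size.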 The procedure, abridged: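 Luciferase read-out: ONE-Glo luminescence after 30 min at room temperature, following 16hr doxycycline induction at 37C, 5% CO2 of CHO cells with TET-inducible ROR and RORE-LUC reporter; decreased luminescence = reduced reporter activity.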
Chain of Nuclear receptor ROR-gamma (Homo sapiens) (P51449 whole entry, looked up): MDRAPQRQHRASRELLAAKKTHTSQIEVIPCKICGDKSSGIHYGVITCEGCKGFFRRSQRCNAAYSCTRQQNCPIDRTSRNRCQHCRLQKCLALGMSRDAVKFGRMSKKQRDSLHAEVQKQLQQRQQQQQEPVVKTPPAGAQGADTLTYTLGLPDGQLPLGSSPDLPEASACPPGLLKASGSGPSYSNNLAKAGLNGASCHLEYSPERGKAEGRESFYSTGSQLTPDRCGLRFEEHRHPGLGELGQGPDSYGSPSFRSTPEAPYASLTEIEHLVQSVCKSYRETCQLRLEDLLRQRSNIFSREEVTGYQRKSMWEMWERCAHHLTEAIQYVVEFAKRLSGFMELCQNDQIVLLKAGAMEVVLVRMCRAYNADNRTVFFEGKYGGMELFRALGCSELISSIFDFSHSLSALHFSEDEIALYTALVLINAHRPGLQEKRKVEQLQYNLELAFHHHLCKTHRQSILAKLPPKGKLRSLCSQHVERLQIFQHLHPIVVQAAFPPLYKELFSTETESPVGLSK

A short description of test [18]: qHTS assay for small molecule antagonists of the retinoid-related orphan receptor gamma (ROR-gamma) signaling pathway - cell viability counter screen (AID 720652; active = well fitted curve in the direction sought with a large enough effect in the repeat runs; an effect the other way counts as inactive or inconclusive;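 also: CHO reporter cells with doxycycline-induced ROR-gamma expression; series mostly up to about 92 µM; compound exposure lasted 16 hr before ATP read; % is scaled to controls: 0 for no effect and ±100 for the full control effect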). The procedure, abridged: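 CHO RORE-LUC/TET-ROR line, 1,000 cells/well, 37 C 5% CO2 5 hr; cpd or DMSO + doxycycline induction, 16 hr. CellTiter-Glo, 30 min RT, luminescence = ATP content.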
Test [19] has as its target Nuclear receptor subfamily 1 group I member 2 (Rattus norvegicus) (UniProt Q9R1A7). Description: qHTS assay for small molecule activators of the rat pregnane X receptor (rPXR) signaling pathway (AID 651751; call rule not given here; also: 0% is about no effect). The settings on record: rPXR reporter cells, luciferase (One-Glo), 24 h.
Test [20] in a line: qHTS assay for small molecule activators of the p53 signaling pathway (AID 651743; active = well fitted activation curve with a large enough effect in the signal ratio, not every such curve was filed as active; the % refers to the signal ratio; also: series mostly up to about 92 µM; % of control where 0% means no effect). The settings on record: HCT-116 p53RE-bla, beta-lactamase FRET ratio, 16 h; activation: active compounds read high. The procedure, abridged: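 Reporter: beta-lactamase driven by p53 response elements, stably integrated in HCT-116 cells. Cells seeded at 4,000/well, 5 h preincubation, compound (DMSO) 16 h at 37 C; B/G FRET substrate 2 h RT; fluorescence intensity read.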

“And” between values parts separate entries of the source, which are not always exact repeats. Equal values may be shown once. Values without a mark were called inactive. Inconclusive results are not listed. The source made the active and inactive calls. Unless noted, calls follow the shape of the dose curve; as a rule, active = well fitted curve in the direction sought with a large enough effect; inconclusive = small, poorly fitted or top-dose-only effect, or another doubt; inactive = no such curve, though single readings can be large; an effect the other way counts as inactive or inconclusive.

Chain of Thyroid hormone receptor beta (Homo sapiens) (P10828 whole entry, looked up): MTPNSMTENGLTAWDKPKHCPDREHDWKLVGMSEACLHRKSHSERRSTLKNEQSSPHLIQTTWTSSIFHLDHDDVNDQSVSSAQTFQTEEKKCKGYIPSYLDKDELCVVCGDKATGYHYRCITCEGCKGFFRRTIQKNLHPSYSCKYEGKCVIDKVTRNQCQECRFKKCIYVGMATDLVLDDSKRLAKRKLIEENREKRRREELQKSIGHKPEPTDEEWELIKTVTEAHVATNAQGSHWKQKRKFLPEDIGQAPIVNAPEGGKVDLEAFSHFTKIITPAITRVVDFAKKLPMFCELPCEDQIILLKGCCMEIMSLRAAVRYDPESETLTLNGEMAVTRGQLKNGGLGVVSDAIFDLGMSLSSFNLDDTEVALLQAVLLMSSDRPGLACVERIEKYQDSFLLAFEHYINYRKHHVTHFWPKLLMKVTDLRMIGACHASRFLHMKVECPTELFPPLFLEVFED
Chain of Nuclear receptor subfamily 1 group I member 2 (Rattus norvegicus) (Q9R1A7 whole entry, looked up): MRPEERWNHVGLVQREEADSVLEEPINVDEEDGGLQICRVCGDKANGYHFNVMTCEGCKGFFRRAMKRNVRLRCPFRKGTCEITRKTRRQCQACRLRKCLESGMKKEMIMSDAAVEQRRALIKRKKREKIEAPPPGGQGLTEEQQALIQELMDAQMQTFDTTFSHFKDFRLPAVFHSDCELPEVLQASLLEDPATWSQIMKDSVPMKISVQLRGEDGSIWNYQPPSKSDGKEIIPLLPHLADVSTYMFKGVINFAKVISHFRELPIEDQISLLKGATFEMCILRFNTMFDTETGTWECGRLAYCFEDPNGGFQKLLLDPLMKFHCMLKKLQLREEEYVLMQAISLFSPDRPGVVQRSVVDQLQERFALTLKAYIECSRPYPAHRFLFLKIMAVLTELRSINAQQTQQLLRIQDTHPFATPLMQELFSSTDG
Chain of Peroxisome proliferator-activated receptor gamma (Homo sapiens) (P37231 whole entry, looked up): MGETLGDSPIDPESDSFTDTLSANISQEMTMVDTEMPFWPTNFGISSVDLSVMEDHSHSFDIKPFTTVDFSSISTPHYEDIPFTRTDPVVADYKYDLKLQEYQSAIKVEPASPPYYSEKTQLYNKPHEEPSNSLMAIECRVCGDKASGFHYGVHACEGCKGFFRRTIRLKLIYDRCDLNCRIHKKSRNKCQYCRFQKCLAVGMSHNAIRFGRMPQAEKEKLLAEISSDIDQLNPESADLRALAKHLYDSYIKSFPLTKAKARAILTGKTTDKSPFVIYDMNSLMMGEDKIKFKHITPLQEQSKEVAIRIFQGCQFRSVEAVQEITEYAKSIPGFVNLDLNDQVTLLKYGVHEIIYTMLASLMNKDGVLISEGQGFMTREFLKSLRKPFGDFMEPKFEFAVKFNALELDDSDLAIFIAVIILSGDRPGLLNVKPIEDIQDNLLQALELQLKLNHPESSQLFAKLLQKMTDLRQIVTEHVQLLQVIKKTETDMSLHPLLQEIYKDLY
Chain of Retinoic acid receptor RXR-alpha (Homo sapiens) (P19793 whole entry, looked up): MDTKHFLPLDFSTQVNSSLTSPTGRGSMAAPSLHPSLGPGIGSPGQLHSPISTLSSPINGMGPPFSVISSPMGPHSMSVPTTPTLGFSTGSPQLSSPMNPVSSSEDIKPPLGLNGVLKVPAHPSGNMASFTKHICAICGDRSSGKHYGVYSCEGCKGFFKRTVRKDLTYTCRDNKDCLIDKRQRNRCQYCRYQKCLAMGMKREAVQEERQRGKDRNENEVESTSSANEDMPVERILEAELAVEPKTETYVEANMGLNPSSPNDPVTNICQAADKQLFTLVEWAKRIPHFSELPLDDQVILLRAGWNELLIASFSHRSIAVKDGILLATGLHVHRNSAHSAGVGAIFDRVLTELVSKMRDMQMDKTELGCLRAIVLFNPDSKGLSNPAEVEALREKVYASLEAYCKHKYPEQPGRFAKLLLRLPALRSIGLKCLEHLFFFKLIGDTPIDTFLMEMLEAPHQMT
Chain of Estrogen receptor (Homo sapiens) (P03372 whole entry, looked up): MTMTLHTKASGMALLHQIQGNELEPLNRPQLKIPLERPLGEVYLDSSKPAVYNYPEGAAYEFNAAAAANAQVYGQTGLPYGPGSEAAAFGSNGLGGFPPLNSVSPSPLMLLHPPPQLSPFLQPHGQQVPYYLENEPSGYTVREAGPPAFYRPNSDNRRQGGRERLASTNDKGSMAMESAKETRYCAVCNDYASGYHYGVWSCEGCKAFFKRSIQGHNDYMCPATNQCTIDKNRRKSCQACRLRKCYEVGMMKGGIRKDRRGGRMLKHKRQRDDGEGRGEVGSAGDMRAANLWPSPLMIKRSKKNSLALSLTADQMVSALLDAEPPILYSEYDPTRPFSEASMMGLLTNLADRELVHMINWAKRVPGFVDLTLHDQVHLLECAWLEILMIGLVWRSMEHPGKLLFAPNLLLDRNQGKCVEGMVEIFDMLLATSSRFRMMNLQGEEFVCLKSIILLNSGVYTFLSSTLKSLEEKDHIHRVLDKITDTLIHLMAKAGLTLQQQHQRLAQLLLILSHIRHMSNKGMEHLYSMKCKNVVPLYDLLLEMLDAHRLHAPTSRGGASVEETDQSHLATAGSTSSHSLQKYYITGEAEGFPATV

As to `C[N+](C)(C)Cc1ccccc1`, the Potency result in test [1], in test [2], in test [3], in test [4], in test [5] and in [6] was “inactive” each time. Also, the Potency result in [7], in test [8], in [9], in test [11], in test [13] and in test [17] was “inactive” throughout. Further, the Potency result in [18] was “inactive”. The activation in test [10] was -1.14%; in test [16], -0.332% and -0.436%. Further, the compound was called inactive in [12] and in test [15]. In addition, the activity change % (negative = inhibition) in test [14] is -5.57% and -5.51%. In [19], the max response was -3.63% and -0.669%.

Consider `c1ccc(OP(Oc2ccccc2)Oc2ccccc2)cc1`, for which the Potency entry in [1], in test [2], in [3], in test [4], in [5] and in test [6] was “inactive” throughout. In addition, the Potency entry in test [7], in test [8], in test [9], in test [11], in test [13] and in test [17] was “inactive” each time. For the same compound, the Potency result in test [18] was “inactive”. The activation in test [10] was 10.9% and -3.42%; in test [20] it was -2.41% and -6.19%; in test [16], 0.234% and -1.88%. The call in test [12] and in test [15] was inactive. The activity change % (negative = inhibition) in test [14] is 5.76%. In addition, the max response in test [19] is 0.576% and -1.05%.

Take `CC(O)CCl` (centres undefined): the Potency result in test [1], in test [2], in [3], in [4], in test [5] and in test [6] was “inactive” throughout. Also, the Potency entry in test [7], in test [8], in test [9], in [11], in test [13] and in test [17] was “inactive” in each case. The Potency result in test [18] is “inactive”. Further, the activation in test [10] was -3.59% and -2.54%; in test [16] it was 0.217% and 1.37%. Moreover, the outcome in test [12] and in test [15] was inactive. Further, the activity change % (negative = inhibition) in test [14] is -4.17%. The max response in test [19] is 4.48% and -2.85%.

For the compound `Brc1ccc(Oc2cc(Br)c(Br)cc2Br)c(Br)c1`, the Potency result in [1], in test [2], in test [3], in [4], in test [5] and in test [6] was “inactive” in each case. In addition, the Potency result in [7], in test [8], in [9] and in [18] was “inactive” each time. Further, the activity change % (negative = inhibition) in test [14] was 8.45% and -8.42%. Further, the activation in [20] is -4.19%; in test [16] it was 5.38% and 0.601% and 5.34%. Further, the call in test [15] was inactive.

Regarding `c1ccc2c(c1)CCCC2`, the Potency result in [1], in test [2], in [3], in test [4], in test [5] and in test [6] was “inactive” throughout. The Potency entry in test [7], in test [8], in [9], in [11], in test [13] and in test [17] was “inactive” throughout. In addition, the Potency result in test [18] is “inactive”. The activation in test [10] was 3.9%; in [20], 2.11%; in test [16] it was 2.13%. Further, the compound was classed as inactive in [12] and in test [15]. Further, the activity change % (negative = inhibition) in test [14] is 3.81%. The max response in [19] was -0.477%.

For `C=CC1CC=CCC1` (centres undefined), the Potency entry in test [1], in test [2], in [3], in [5], in test [6] and in test [8] was “inactive” throughout. The Potency result in [9], in test [11] and in test [13] was “inactive” each time. For the same compound, the Potency in test [4] is 39.8 µM (active). Also, the activation in [10] is -1.79% and -4.91%; in test [20], -3.44%; in [16] it was 0.186% and 0.879%. Besides, the call in [12] and in test [15] was inactive. Also, the activity change % (negative = inhibition) in test [14] is 13.7% and -3.35%. Also, the max response in [19] is -0.819% and 2.71%.
